Screening results: PubChem, The Scripps Research Institute Molecular Screening Center
Only some compounds are listed: those with a hit (about 3.5% of all), similar ones and a draw of the others.
GPR151 ag: activates the human receptor GPR151; activation, % at 11.2 µM; 1% of 650,000 active; PathHunter beta-arrestin GPR151 cells, luminescence; in the data active = activation above about 4.9%;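 also: 0% = median of compound wells and 100% = cells with positive control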
Target sequence (Q8TDV0 whole entry, looked up): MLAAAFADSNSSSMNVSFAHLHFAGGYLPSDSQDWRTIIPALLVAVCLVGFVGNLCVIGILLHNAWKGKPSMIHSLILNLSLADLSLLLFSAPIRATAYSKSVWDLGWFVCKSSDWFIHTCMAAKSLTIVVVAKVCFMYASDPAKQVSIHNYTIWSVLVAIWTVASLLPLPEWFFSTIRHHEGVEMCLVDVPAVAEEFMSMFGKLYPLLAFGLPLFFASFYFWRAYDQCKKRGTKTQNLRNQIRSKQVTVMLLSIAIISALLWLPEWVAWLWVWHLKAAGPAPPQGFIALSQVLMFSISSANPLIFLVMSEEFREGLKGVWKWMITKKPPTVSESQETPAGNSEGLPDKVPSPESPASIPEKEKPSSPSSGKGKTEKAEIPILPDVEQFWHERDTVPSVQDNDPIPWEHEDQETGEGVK
FBW7 activator: activators of human E3 ligase FBW7; AlphaScreen FBW7–phospho-cyclin E peptide binding, activator screen; normalized activity (activation), % at 26.1 µM; 0.13% of 650,000 active; in the data active = normalized activity above about 1.9%;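 also: purified mutant Fbw7 with reduced substrate affinity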
TEAD-YAP block: TEAD-YAP interaction inhibition; HEK-TIYL cells, TEAD-Gal4/YAP UAS-luciferase luminescence; inhibition, % at 9.12 µM; 1.4% of 640,000 active; in the data active = inhibition above about 32%;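 also: 0% = median of test compound wells and 100% = reference inhibitor wells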
MITF inh: human MITF inhibition, primary screen; AlphaScreen MITF homodimerization, bead proximity signal; inhibition, % at 2.6 µM; 0.91% of 650,000 active; in the data active = inhibition above about 50%;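 also: 0% = vehicle wells with protein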
MITF inh conf: confirmation of human MITF inhibitors; shares compounds with MITF inh; AlphaScreen MITF homodimerization, biotin/His-MITF beads; inhibition, % at 2.6 µM; 16% of 4,700 active; AID 1259372;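 active = inhibition above a cutoff derived from the DMSO control wells, cut at about 28% in these data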;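 also: 0% = MITF dimer wells with DMSO only; inhibitors lower the bead chemiluminescence by keeping MITF from dimerizing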
AS interf DR: counter-screen: compounds optically interfering with AlphaScreen; shares compounds with MITF inh; AlphaScreen optical interference counterscreen, cell-free; IC50, µM; 6% of 480 active; call rule not given here
AlphaScreen intf2: AlphaScreen optical interference, counter-screen. shares compounds with MITF inh. LysRS AlphaScreen counterscreen, signal interference, triplicate. inhibition, % at 2.6 µM. 7.6% of 4,700 active. AID 1259376;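 active = inhibition above a cutoff derived from the DMSO control wells, cut at about 30% in these data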
Active calls of the source: *; / = not tested or not shown.

SMILES	GPR151 ag	FBW7 activator	TEAD-YAP block	MITF inh	MITF inh conf	AlphaScreen intf2	others
COc1cccc(NC(=O)COc2cc(C)ccc2C(C)(C)C)c1	1.8	-0.3	0.8	1.1	/	/
Cc1ccc(C)n1C(CC(=O)O)c1ccsc1 (stereo not given)	1.3	-0.4	4.2	79.5*	67.6*	11.5	AS interf DR=>6.76
CC(C)c1ccc(NC(=O)C2C3C=CC4(O3)C2C(=O)N(C(C)c2ccccc2)C4C(=O)NC2CCCCC2)cc1 (stereo not given)	0.5	-0.1	6.5	-3.8	/	/
CC(=O)NC1=NC(=O)/C(=C\c2ccc(Br)o2)S1	0.3	-0.1	-7.9	77.0*	66.9*	11.7	AS interf DR=>6.48
COc1ccc(-c2ccc(=O)n(CC(=O)NCC(=O)C(C)(C)C)n2)cc1	2.2	0.0	-0.3	-1.3	/	/
Cc1cn2c3c(=O)n(C)c(=O)n(C)c3nc2n1CCc1ccccc1	-0.6	0.1	10.0	55.3*	-4.5	15.6
CC(C)N1CCN(Cc2ccc(OCc3ccccc3)cc2)CC1CCO (stereo not given)	-1.1	0.0	-3.2	9.4	/	/
O=[N+]([O-])c1ccccc1S(=O)(=O)N1CCN(Cc2ccc(Cl)cc2)CC1	-1.2	-0.3	4.0	73.2*	15.8	13.1
COc1ccc(CN2CCN(C(=O)c3cccc(OC)c3)CC2)cc1	0.7	0.1	5.9	26.7	/	/
CC(=O)Nc1ccc(NC(=O)C(C)Oc2cccc(C)c2)cc1 (stereo not given)	0.4	-0.1	0.8	11.7	/	/
Cc1ccoc1C(=O)NCc1occc1C(=O)O	-1.2	0.0	14.5	57.4*	10.4	7.0
CC1CCc2c(sc(NC(=O)C3CC3)c2C(=O)OC(C)C)C1 (stereo not given)	-0.8	0.0	1.7	-4.6	/	/
Cc1ccc(OCCCCN2CCCC2)c([N+](=O)[O-])c1	0.0	-0.2	4.0	82.9*	-7.9	-2.2
CC(=O)Nc1ccc(-n2c(C)cc(C=C3C(=O)N(C)C(=O)N(C)C3=O)c2C)cc1	0.6	-0.5	0.9	-1.2	/	/
COCCn1c(-c2ccncc2)nn(CN(C)C2CCN(C)CC2)c1=S	-1.7	-0.2	-2.0	5.7	/	/
O=C(O)C1CSC(c2ccc(Cl)cc2)N1 (stereo not given)	0.1	-0.1	9.2	-2.8	/	/
O=C1CCC(CCNCCOc2ccc(F)cc2)N1Cc1cccc(Cl)c1 (stereo not given)	-0.5	-0.1	-2.8	70.9*	0.6	3.0
O=C(O)c1cc(N2C(=O)C3CCCCC3C2=O)ccc1N1CCOCC1 (stereo not given)	0.9	0.0	5.6	-8.4	/	/
O=[N+]([O-])c1ccc(Nc2ccccc2Cl)c([N+](=O)[O-])c1	2.3	-0.2	2.5	10.7	/	/
O=C(c1cc(F)cc(F)c1)N1CC[C@@H](c2ccccc2)[C@H](O)C1	-0.6	0.0	-3.2	53.2*	-2.5	6.9
Cc1ccc(F)cc1NC(=O)CCCn1c2ccccc2c(=O)c2ccccc21	1.3	0.3	14.6	-2.7	/	/
Cc1cc(OCCOCCN2CCOCC2)cc(C(C)C)c1	-2.9	0.6	1.7	65.0*	11.3	11.0
COC(=O)c1cc(Nc2ccc(C)cc2)c2cccc(F)c2n1	2.0	0.2	21.0	0.1	/	/
CCS(=O)(=O)N1CCc2ccc(NS(=O)(=O)Cc3ccccc3F)cc2C1	0.3	0.6	17.3	74.8*	-3.0	4.3
O=[N+]([O-])c1ccc(Nc2cc(Nc3ccccc3O)c3nonc3c2[N+](=O)[O-])c(O)c1	-0.6	-0.5	-3.7	13.2	/	/
SMILES	GPR151 ag	FBW7 activator	TEAD-YAP block	MITF inh	MITF inh conf	AlphaScreen intf2	others
COc1ccc(N(C(=O)/C=C/c2ccccc2)C2=CC3CCC(C2)N3C)cc1 (stereo not given)	-2.7	0.2	-32.9	56.2*	9.0	11.0
CCC(c1nnnn1CCOC)N1CCC(C(N)=O)CC1 (stereo not given)	-1.0	0.0	-11.9	2.8	/	/
CC(C)CC(=O)N1CCN(Cc2ccncc2)CC1	-1.4	0.1	-1.9	65.2*	7.7	13.9
Cc1cc(C)cc(NC(=O)CN2CCc3ccccc3C2)c1	0.4	-0.1	3.5	69.0*	0.2	5.2
Cn1cccc1CN1CCN(C(=O)c2ccc(F)cc2)CC1	-0.3	-0.1	3.6	53.4*	10.8	18.4
O=C(c1ccccc1F)N1CCN(Cc2ccncc2)CC1	0.7	-0.2	8.2	73.3*	-12.7	-2.7
O=C(CNCc1ccc(F)cc1)Nc1ccc(C(=O)N2CCCCC2)cc1	-0.8	0.2	5.7	68.6*	8.8	16.6
COc1ccccc1CN1CCN(Cc2ccc3ccccc3c2)CC1	0.2	-0.2	6.1	77.7*	18.1	22.2
CN(C(=O)c1ccc([N+](=O)[O-])cc1)c1nnc(-c2cccnc2)s1	0.1	0.0	-3.9	11.7	/	/
O=C(CSc1nsc(SCC(=O)Nc2ccc(Cl)c(Cl)c2)n1)Nc1ccc(Cl)c(Cl)c1	0.7	0.4	-9.8	58.8*	39.0*	10.9
CN1CC(=O)N2CCN(C(=O)NC3CCCCC3)C[C@@H]2C1=O	0.4	-0.3	0.7	73.6*	73.8*	-4.5	AS interf DR=>6.48
COc1cccc(CN2CCN(C3CCC(C)CC3)CC2)c1OC (stereo not given)	-0.9	-0.3	-12.3	70.1*	17.1	-3.0
Fc1ccc(-c2nnc3ccc(SCc4cccnc4)nn23)cc1	1.8	-0.3	-48.6	-1.4	/	/
COc1cc(CN2CCN(Cc3ccc(F)cc3)CC2)cc(OC)c1OC	1.0	-0.1	-2.3	83.6*	13.1	10.5
Cc1cc(C)c(C(=O)/C=C/c2ccncc2)c(=O)[nH]1	-0.2	0.1	31.7	-12.9	/	/
COc1ccc(N2C(=O)c3ccc(NC(C)=O)cc3C2=O)cc1	1.2	0.1	4.6	4.9	/	/
COc1ccc(NC(=O)c2ccc(S(=O)(=O)N3CCc4ccccc4C3)cc2)c2ccccc12	1.2	0.1	-2.0	17.5	/	/
Cc1cc(OCC(=O)NNC(=O)CCc2ccccc2)cc(C)c1Cl	-0.4	-0.1	3.1	-16.2	/	/
Cc1ccc(N=Cc2nc(-c3ccc(Br)cc3)oc2O)c([N+](=O)[O-])c1	-0.5	-0.1	6.2	-0.5	/	/
Cc1[nH]c(=O)[nH]c1C(=O)CCCCC(=O)OCC(=O)Nc1ccccc1[N+](=O)[O-]	-0.3	-1.1	8.6	113.3*	114.7*	92.8*
COc1ccc(C2Oc3c(OC)cccc3C3CC(c4ccco4)=NN32)cc1 (stereo not given)	-1.3	0.0	-67.5	13.1	/	/
O=C(CCS(=O)(=O)c1ccccc1)Nc1cccc([N+](=O)[O-])c1	-0.1	-0.1	-21.7	-6.6	/	/
c1cncc(-c2ccc(Oc3ccccc3N3CCOCC3)nc2)c1	-0.3	0.1	-5.5	-2.5	/	/
COc1ccc(C(C)=O)cc1CSc1nc(NC2CCCCC2)c2ccccc2n1	1.4	0.0	-2.0	80.3*	0.2	-0.5
Cc1cccc(N2C(=O)CC(Sc3ccccc3C(=O)O)C2=O)c1C (stereo not given)	-1.0	-0.2	-4.2	-1.1	/	/
